# Reference: PubChem BioAssay (EPA / NIEHS)
# Inconclusive results are not listed. Active and inactive are the calls of the source. The calls were made as follows, unless noted: active = hit-call score of the fitted dose curve at least 0.9, where 1 is the maximum; inactive = score below 0.9.
# Experiments:
# [1] = CCTE_Shafer_MEA_dev_network_spike_duration_std: CCTE's Neural Network Formation Assay for Standard Deviation of Network Spike Duration, Shafer Lab (AID 2284052);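 also: hits are decreases in network spike duration SD versus DMSO vehicle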
# How it was run: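 Network spike duration variability was collapsed across recordings on days 5, 7, 9 and 12 by trapezoidal area-under-curve and fitted downward against DMSO. Cultures were rat cortical neurons on PEI-coated MEA plates, dosed continuously from plating, refed with compound DIV 5/9.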
# [2] = CCTE_Shafer_MEA_dev_per_network_spike_spike_number_mean: CCTE's Neural Network Formation Assay for Mean Number of Spikes in a Network Spike, Shafer Lab (AID 2284053)
# How it was run: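 Mean spike count within each network spike, taken in a 0.05 s window at its peak, was recorded on days 5, 7, 9 and 12 and integrated as trapezoidal area under the curve. Rat cortical cultures on MEA plates received continuous compound from day 0, refreshed at medium changes on DIV 5 and 9.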
# [3] = CCTE_Shafer_MEA_dev_per_network_spike_spike_percent: CCTE's Neural Network Formation Assay for Percent of Spikes in a Network Spike, Shafer Lab (AID 2284054)
# How it was run: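 Developing networks of rat cortical neurons are dosed at day 0 and recorded extracellularly four times up to day 12. The endpoint is the area under the curve of percent spikes in network spikes, fitted in the negative direction relative to DMSO.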
# [4] = CCTE_Shafer_MEA_dev_LDH: CCTE's Lactate Dehydrogenase Assay for Cytotoxicity in the Neural Network Formation Assay, Shafer Lab (AID 2284068; active = hit-call score of the fitted dose curve at least 0.9, where 1 is the maximum;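 also: exposure for twelve days from plating with re-dosing on DIV 5 and 9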)
# How it was run: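 Primary rat cortical neurons were cultured on PEI-coated MEA plates and exposed from plating through day 12, with compound renewed at medium changes on DIV 5 and 9. LDH activity was read spectrophotometrically; loss of signal versus DMSO indicates reduced viability.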
# [5] = CCTE_Shafer_MEA_dev_mutual_information_norm: CCTE's Neural Network Formation Assay for Mutual Information Normalization, Shafer Lab (AID 2284091)
# How it was run: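 Exposure of primary rat cortical neurons began at plating and ran to DIV 12, with full media and treatment renewal after DIV 5 and 9 recordings. Mutual information AUC (DIV 5–12) was analysed for loss versus DMSO.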
# [6] = CCTE_Shafer_MEA_dev_correlation_coefficient_mean: CCTE's Neural Network Formation Assay for Mean Correlation Coefficient, Shafer Lab (AID 2284093)
# How it was run: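 Primary rat cortical neurons on PEI-coated 48-well MEA plates (16 electrodes/well) were exposed from plating day 0 through DIV12, with compound renewed at DIV5 and 9. Pairwise spike correlations were averaged per well; trapezoidal AUC across DIV5, 7, 9, 12.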
# [7] = CCTE_Mundy_HCI_Cortical_Synap_Neur_Matur_NeuriteSpotCountPerNeuriteLength: CCTE's Synaptogenesis and Neurite Maturation Assay in rat cortical cells for Neurite Spot Count per Neurite Length, Mundy Lab (AID 2284210)
# How it was run: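 Neurite-associated synapse density (synaptophysin puncta per unit neurite length) is measured by fluorescence high-content imaging in rat cortical cultures treated from DIV 7 and fixed at DIV 12, with DMSO as negative control.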
# [8] = CCTE_Mundy_HCI_Cortical_Synap_Neur_Matur_BPCount: CCTE's Synaptogenesis and Neurite Maturation Assay in rat cortical cells for Branch Point Count, Mundy Lab (AID 2284211)
# How it was run: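 HCI read-out of branch points from MAP2/synaptophysin/Hoechst immunofluorescence; rat cortical cultures, AraC DIV 5, dosing DIV 7, fixed DIV 12; fit in positive direction vs DMSO baseline.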
# [9] = CCTE_Mundy_HCI_Cortical_NOG_NeuriteCount: CCTE's Neurite Outgrowth Assay in rat cortical cells for Neurite Count, Mundy Lab (AID 2284212);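 also: cells fixed about two days after chemical exposure began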
# How it was run: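 Rat cortical primary cells; compound added 2 h post-plating, 1/10 dilution of working solution. Anti-betaIII-tubulin/AF488 ICC; ArrayScan neurite count vs DMSO.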
# [10] = CCTE_Mundy_HCI_Cortical_NOG_NeuriteLength: CCTE's Neurite Outgrowth Assay in rat cortical cells for Neurite Length, Mundy Lab (AID 2284213)
# How it was run: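 First, rat primary cortical cells were plated and, 2 h later, given test chemical as a 1/10 dilution. Finally, βIII-tubulin immunostaining enabled automated imaging of neurite length.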
# [11] = CCTE_Mundy_HCI_Cortical_Synap_Neur_Matur_NeuriteSpotCountPerNeuron: CCTE's Synaptogenesis and Neurite Maturation Assay in rat cortical cells for Neurite Spot Count per Neuron Count, Mundy Lab (AID 2284215)
# How it was run: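 Developing rat cortical neurons, with glia suppressed by AraC, are exposed to chemicals from DIV 7 to DIV 12. Automated fluorescence imaging of MAP2-labelled neurites and synaptophysin puncta yields a count per neuron, normalised against DMSO wells.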
# [12] = CCTE_Mundy_HCI_Cortical_Synap_Neur_Matur_SynapseCount: CCTE's Synaptogenesis and Neurite Maturation Assay in rat cortical cells for Synapse Count, Mundy Lab (AID 2284218)
# How it was run: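 Cells were plated, allowed 2 hr to attach, treated with AraC at DIV 5, then exposed to chemicals from DIV 7 until DIV 12. After fixation and MAP2/synaptophysin immunolabelling, synapses per neuron were quantified by automated imaging against DMSO.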
# [13] = CCTE_Mundy_HCI_Cortical_Synap_Neur_Matur_NeuriteCount: CCTE's Synaptogenesis and Neurite Maturation Assay in rat cortical cells for Neurite Count, Mundy Lab (AID 2284222);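 also: exposure from day 7 to day 12 in vitro with readout at day 12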
# How it was run: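 Rat cortical neurons, 96-well; AraC DIV 5; chemical + media change DIV 7; end DIV 12. Fix PFA/Hoechst, anti-MAP2 + anti-synaptophysin IF. HCI neurite count vs DMSO baseline.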
# [14] = CCTE_Mundy_HCI_Cortical_Synap_Neur_Matur_CellBodySpotCount: CCTE's Synaptogenesis and Neurite Maturation Assay in rat cortical cells for Cell Body Spot Count, Mundy Lab (AID 2284223)
# How it was run: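 Chemicals were applied to AraC-treated rat primary cortical cells at DIV 7 and measured at DIV 12. Fixed cells were labelled for MAP2, synaptophysin and nuclei, and high-content imaging gave cell body synaptophysin spot counts per neuron relative to DMSO.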
# [15] = CCTE_Mundy_HCI_Cortical_NOG_BPCount: CCTE's Neurite Outgrowth Assay in rat cortical cells for Branch Point Count, Mundy Lab (AID 2284237)
# How it was run: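 Measured 50.33 h after dosing, this morphology endpoint uses rat primary cortical cultures labelled for betaIII-tubulin. Branch points are quantified by high-content imaging, with DMSO as negative control and baseline.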
# [16] = CCTE_Mundy_HCI_hNP1_Casp3_7: CCTE's Caspase-Glo 3/7 Assay in human neuroprogenitor cells for Apoptosis, Mundy Lab (AID 2284240)
# How it was run: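 Neuroepithelial-lineage stem cells from WA09 embryonic cells were treated with chemicals after 40–44 h of culture. Twenty-four hours later, caspase-3/7 activation was detected luminescently after a 30 min room-temperature reagent step, with DMSO as baseline.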
# [17] = CCTE_Mundy_HCI_iCellGluta_NOG_NeuronCount: CCTE's Neurite Outgrowth Assay in iCellGluta cells for Neuron Count, Mundy Lab (AID 2284340; active = hit-call score of the fitted dose curve at least 0.9, where 1 is the maximum;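 also: cells fixed about 48 h after compound addition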)
# How it was run: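 Neuron count read by automated high-content imaging of Hoechst 33342 and betaIII-tubulin/Alexa Fluor-488 labelling in human iPSC glutamatergic neurons. Activity fitted relative to DMSO.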
# [18] = CCTE_Mundy_HCI_iCellGluta_NOG_NeuriteCount: CCTE's Neurite Outgrowth Assay in iCellGluta cells for Neurite Count, Mundy Lab (AID 2284342; active = hit-call score of the fitted dose curve at least 0.9, where 1 is the maximum;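 also: chemical exposure about 48 hours starting 2 hours after plating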)
# Method: CCTE_Mundy_HCI_iCellGluta_NOG is a multiplexed, cell-based-readout assay that uses iCell GlutaNeurons from FUJIFILM Cellular Dynamics, Inc. (FCDI), human glutamatergic enriched neurons derived from induced pluripotent stem (iPS) cells, with measurements taken at 50.33 hours after chemical dosing in a microplate: 96-well plate.CCTE_Mundy_HCI_iCellGluta_NOG_NeuriteCount is one of four components of the CCTE_Mundy_HCI_iCellGluta_NOG assay. It measures neurite outgrowth related to number of neurites using High Content Imaging of fluorescently labelled markers.Data from the assay component CCTE_Mundy_HCI_iCellGluta_NOG_NeuriteCount was analyzed at the endpoint CCTE_Mundy_HCI_iCellGluta_NOG_NeuriteCount in the positive analysis fitting direction relative to DMSO as the negative control and baseline of activity. Using a type of morphology reporter, loss-of-signal activity can be used to understand developmental effects.
# Exposure starts 2 hours post-plating by adding 10 ul of the working solution to 90 ul of media in the wells for a 1/10 dilution. Forty-eight hours after chemical treatment cells are fixed by direct addition of 100 ul of warm (37C) Dulbecco's phosphate buffered saline (DPBS) fixative solution containing 8% paraformaldehyde, 8% sucrose, and 0.1% of 3 mg/ml Hoechst 33342 into each well. Primary antibodies are prepared by dilution in Immunocytochemical Staining Buffer (ISB), 10X Dulbecco's PBS, 0.1% Saponin, 5% Bovine Serum Albumin, 0.5% NaN3 (Sodium Azide) and betaIII-tubulin (rabbit anti-betaIII-tubulin, 1:800) followed by Alexa Fluor-488 secondary (1:500) to label neuronal cell bodies and neurites. A Cellomics ArrayScan VTi HCS Reader is used for automated image acquisition and analysis of neurite outgrowth.
# [19] = CEETOX_H295R_OHPREG: CeeTox H295R High-throughput Steroidogenesis Assay for OH-Pregnenolone (OHPREG) (AID 2283434); conditions: actives raise or lower the signal
# How it was run: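 Readout: HPLC-MS/MS of 17alpha-hydroxypregnenolone in medium after 48 h chemical exposure of H295R cells pretreated with forskolin. Values fitted bidirectionally relative to DMSO; chemicals reducing viability to 20–70% were retested after 10-fold dilution.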
# [20] = CEETOX_H295R_OHPROG: CeeTox H295R High-throughput Steroidogenesis Assay for OH-Progesterone (OHPROG) (AID 2283435); conditions: actives raise or lower the signal;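 as to AC50: human adrenal H295R cells primed 48 h with 10 µM forskolin; 17alpha-hydroxyprogesterone secreted into medium measured by HPLC-MS/MS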
# How it was run: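 Steps: seed H295R cells and adhere overnight; stimulate with 10 uM forskolin for 48 h; replace with chemical-containing medium (0.1% DMSO) for 48 h; extract medium with MTBE; quantify 17alpha-hydroxyprogesterone by reverse-phase C18 HPLC-MS/MS against a 7-point curve.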
compound,measurement,setting,value
NC(N)=Nc1nc(CSCCC(N)=NS(N)(=O)=O)cs1,outcome,[1],inactive
same,outcome,[2],inactive
same,outcome,[3],inactive
same,outcome,[4],inactive
same,outcome,[5],inactive
same,outcome,[6],inactive
same,outcome,[7],inactive
same,outcome,[8],inactive
same,outcome,[9],inactive
same,outcome,[10],inactive
same,outcome,[11],inactive
same,outcome,[12],inactive
same,outcome,[13],inactive
same,outcome,[14],inactive
same,outcome,[15],inactive
same,outcome,[16],inactive
same,outcome,[17],inactive
same,outcome,[18],inactive
CC1(C)S[C@@H]2[C@H](NC(=O)[C@H](N)c3ccccc3)C(=O)N2[C@H]1C(=O)O,outcome,[1],inactive
same,outcome,[2],inactive
same,outcome,[3],inactive
same,outcome,[4],inactive
same,outcome,[5],inactive
same,outcome,[6],inactive
same,outcome,[7],inactive
same,outcome,[8],inactive
same,outcome,[9],inactive
same,outcome,[10],inactive
same,outcome,[11],inactive
same,outcome,[12],inactive
same,outcome,[13],inactive
same,outcome,[14],inactive
same,outcome,[15],inactive
same,outcome,[16],inactive
same,outcome,[17],inactive
same,outcome,[18],inactive
CCCCOC(=O)COc1ccc(Cl)cc1Cl,outcome,[19],inactive
same,AC50,[20],74.6 µM (active)
CCO[Si](CCCN)(OCC)OCC,outcome,[19],inactive
same,outcome,[20],inactive
CN(C)CCC(c1ccc(Cl)cc1)c1ccccn1 (stereo not given),outcome,[1],inactive
same,outcome,[2],inactive
same,outcome,[3],inactive
same,outcome,[4],inactive
same,outcome,[5],inactive
same,outcome,[6],inactive
same,outcome,[7],inactive
same,outcome,[8],inactive
same,outcome,[9],inactive
same,outcome,[10],inactive
same,outcome,[11],inactive
same,outcome,[12],inactive
same,outcome,[13],inactive
same,outcome,[14],inactive
same,outcome,[15],inactive
same,outcome,[16],inactive
same,outcome,[17],inactive
same,outcome,[18],inactive
c1ccc(CNc2ncnc3nc[nH]c23)cc1,outcome,[19],inactive
same,outcome,[20],inactive
